# Laboratory results taken from ChEMBL document CHEMBL2218924, “A broad activity screen in support of a chemogenomic map for kinase signalling research and drug discovery” (Biochem J, 2013).
# Legend:
# [1] = molecular target: Fibroblast growth factor receptor 1 (Homo sapiens) (UniProt P11362); conditions: at 1 µM
# [2] = molecular target: Fibroblast growth factor receptor 1 (Homo sapiens) (UniProt P11362); conditions: at 10 µM
# [3] = molecular target: Fibroblast growth factor receptor 2 (Homo sapiens) (UniProt P21802); conditions: at 1 µM
# Sequence of Fibroblast growth factor receptor 2 (Homo sapiens) (P21802 22-821 limits assumed): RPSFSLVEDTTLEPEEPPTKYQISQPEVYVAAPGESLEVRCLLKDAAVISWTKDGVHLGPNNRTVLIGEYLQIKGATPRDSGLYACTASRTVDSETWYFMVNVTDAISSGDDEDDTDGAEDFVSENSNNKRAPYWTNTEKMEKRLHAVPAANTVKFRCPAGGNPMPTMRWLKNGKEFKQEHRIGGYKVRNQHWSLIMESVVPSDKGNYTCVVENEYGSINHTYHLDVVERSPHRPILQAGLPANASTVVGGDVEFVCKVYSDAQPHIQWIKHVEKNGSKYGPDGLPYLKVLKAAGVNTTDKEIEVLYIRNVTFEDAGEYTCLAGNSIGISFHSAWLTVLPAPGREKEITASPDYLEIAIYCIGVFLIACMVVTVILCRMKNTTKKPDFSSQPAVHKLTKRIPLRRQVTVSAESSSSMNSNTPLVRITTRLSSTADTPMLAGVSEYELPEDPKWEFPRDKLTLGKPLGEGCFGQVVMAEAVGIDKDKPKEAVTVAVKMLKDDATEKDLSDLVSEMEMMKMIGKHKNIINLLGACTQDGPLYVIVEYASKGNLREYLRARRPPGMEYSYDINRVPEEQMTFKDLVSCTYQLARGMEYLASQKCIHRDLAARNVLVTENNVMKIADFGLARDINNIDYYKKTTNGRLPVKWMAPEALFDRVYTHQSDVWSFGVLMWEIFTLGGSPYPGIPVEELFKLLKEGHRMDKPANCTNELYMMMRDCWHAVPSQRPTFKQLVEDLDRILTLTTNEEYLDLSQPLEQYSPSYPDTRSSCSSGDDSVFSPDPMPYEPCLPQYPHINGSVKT
# [4] = molecular target: Fibroblast growth factor receptor 2 (Homo sapiens) (UniProt P21802); conditions: at 10 µM
# [5] = molecular target: Fibroblast growth factor receptor 3 (Homo sapiens) (UniProt P22607); conditions: at 1 µM
# Sequence of Fibroblast growth factor receptor 3 (Homo sapiens) (P22607 23-806 limits assumed): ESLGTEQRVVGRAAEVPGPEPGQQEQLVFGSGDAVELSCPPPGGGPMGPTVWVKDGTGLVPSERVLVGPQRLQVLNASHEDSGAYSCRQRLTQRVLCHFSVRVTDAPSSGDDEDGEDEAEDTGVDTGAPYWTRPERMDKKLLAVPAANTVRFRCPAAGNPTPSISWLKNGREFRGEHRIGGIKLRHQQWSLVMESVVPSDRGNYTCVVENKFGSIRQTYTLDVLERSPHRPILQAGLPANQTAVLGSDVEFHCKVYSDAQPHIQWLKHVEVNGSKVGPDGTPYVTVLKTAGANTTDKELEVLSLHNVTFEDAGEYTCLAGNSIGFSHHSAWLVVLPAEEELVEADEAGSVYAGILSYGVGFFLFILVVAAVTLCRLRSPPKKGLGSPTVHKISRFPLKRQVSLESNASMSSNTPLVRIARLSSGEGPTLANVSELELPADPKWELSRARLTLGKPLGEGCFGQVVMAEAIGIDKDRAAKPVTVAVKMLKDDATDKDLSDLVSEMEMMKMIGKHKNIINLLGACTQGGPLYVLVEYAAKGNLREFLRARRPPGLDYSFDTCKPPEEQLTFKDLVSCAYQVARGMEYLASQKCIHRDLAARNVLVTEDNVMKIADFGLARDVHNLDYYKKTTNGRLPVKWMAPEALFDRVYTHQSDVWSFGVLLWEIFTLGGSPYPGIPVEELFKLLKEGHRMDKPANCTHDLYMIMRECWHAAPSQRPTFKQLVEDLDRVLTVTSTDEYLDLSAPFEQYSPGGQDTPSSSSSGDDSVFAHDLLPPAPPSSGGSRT
# [6] = molecular target: Fibroblast growth factor receptor 3 (Homo sapiens) (UniProt P22607); conditions: at 10 µM
# [7] = molecular target: Fibroblast growth factor receptor 4 (Homo sapiens) (UniProt P22455); conditions: at 1 µM
# Sequence of Fibroblast growth factor receptor 4 (Homo sapiens) (P22455 22-802 limits assumed): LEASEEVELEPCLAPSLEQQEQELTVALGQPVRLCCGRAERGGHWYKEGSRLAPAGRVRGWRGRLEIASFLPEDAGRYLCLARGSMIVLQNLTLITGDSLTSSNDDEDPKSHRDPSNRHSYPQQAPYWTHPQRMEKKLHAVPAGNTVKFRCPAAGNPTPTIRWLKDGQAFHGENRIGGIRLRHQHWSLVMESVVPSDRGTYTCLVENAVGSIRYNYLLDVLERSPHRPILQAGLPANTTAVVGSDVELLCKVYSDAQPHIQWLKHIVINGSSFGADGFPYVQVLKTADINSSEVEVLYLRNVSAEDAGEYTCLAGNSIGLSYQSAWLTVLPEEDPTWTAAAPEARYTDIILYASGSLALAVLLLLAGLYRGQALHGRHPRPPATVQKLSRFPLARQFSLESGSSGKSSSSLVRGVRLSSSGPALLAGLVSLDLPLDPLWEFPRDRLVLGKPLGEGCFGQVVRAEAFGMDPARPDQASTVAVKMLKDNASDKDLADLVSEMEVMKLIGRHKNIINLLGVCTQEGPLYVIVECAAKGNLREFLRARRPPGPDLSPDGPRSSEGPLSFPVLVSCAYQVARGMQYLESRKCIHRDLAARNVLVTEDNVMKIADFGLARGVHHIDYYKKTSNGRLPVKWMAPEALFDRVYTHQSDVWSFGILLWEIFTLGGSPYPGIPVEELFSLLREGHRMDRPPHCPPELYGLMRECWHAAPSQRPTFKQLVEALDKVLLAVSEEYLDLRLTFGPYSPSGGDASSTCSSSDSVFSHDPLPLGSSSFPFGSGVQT
# [8] = molecular target: Fibroblast growth factor receptor 4 (Homo sapiens) (UniProt P22455); conditions: at 10 µM
# [9] = molecular target: Tyrosine-protein kinase Fer (Homo sapiens) (UniProt P16591); conditions: at 1 µM
# Sequence of Tyrosine-protein kinase Fer (Homo sapiens) (P16591 whole entry, looked up): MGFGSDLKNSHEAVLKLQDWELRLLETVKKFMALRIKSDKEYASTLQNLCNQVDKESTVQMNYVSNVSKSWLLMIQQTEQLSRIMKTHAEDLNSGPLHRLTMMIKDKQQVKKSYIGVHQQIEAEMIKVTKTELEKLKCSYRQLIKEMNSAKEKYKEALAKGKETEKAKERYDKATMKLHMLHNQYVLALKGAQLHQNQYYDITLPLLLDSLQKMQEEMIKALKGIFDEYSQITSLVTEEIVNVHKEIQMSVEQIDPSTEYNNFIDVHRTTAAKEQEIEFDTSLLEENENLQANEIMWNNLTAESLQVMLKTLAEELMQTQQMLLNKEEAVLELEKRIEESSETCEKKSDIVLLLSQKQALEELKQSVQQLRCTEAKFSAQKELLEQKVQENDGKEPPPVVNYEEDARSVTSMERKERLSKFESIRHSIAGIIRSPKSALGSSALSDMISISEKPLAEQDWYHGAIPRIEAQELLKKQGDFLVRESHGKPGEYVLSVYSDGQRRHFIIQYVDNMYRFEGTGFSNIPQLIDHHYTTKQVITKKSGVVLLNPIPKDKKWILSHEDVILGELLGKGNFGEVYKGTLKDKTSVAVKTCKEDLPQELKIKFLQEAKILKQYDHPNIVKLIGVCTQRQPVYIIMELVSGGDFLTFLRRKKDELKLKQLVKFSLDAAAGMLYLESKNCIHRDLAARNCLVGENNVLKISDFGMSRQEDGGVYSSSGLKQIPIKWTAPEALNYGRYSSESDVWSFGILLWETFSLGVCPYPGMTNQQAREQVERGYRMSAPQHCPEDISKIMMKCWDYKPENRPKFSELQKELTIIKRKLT
# [10] = molecular target: Focal adhesion kinase 1 (Homo sapiens) (UniProt Q05397); conditions: at 10 µM
# Sequence of Focal adhesion kinase 1 (Homo sapiens) (Q05397 2-1052 limits assumed): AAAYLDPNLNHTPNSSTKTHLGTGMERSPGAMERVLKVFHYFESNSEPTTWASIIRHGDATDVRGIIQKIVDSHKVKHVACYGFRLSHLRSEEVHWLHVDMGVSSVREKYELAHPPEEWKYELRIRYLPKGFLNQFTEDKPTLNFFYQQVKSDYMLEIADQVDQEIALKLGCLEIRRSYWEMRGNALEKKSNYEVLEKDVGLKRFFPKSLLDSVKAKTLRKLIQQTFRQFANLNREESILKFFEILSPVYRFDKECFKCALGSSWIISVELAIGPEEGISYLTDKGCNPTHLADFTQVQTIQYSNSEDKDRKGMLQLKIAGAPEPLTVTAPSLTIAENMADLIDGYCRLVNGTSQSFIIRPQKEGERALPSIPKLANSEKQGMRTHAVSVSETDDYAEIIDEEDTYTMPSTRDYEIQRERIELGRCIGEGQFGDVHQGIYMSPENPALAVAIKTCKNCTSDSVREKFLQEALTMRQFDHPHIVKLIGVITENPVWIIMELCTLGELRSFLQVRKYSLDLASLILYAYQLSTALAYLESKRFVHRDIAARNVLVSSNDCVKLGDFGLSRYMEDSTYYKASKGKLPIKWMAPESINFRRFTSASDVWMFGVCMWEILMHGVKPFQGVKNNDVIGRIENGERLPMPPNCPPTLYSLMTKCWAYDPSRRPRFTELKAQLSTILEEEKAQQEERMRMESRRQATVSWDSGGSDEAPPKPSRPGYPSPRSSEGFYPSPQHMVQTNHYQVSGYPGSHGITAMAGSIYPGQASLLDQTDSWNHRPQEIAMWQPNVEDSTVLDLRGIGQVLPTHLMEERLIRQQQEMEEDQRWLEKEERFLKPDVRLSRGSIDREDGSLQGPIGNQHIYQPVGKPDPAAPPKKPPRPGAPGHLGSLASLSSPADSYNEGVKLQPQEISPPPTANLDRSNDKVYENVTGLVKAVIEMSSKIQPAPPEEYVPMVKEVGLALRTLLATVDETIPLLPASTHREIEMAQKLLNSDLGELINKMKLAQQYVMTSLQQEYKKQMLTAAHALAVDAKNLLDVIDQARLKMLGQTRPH
# Sequence of Fibroblast growth factor receptor 1 (Homo sapiens) (P11362 22-822 limits assumed): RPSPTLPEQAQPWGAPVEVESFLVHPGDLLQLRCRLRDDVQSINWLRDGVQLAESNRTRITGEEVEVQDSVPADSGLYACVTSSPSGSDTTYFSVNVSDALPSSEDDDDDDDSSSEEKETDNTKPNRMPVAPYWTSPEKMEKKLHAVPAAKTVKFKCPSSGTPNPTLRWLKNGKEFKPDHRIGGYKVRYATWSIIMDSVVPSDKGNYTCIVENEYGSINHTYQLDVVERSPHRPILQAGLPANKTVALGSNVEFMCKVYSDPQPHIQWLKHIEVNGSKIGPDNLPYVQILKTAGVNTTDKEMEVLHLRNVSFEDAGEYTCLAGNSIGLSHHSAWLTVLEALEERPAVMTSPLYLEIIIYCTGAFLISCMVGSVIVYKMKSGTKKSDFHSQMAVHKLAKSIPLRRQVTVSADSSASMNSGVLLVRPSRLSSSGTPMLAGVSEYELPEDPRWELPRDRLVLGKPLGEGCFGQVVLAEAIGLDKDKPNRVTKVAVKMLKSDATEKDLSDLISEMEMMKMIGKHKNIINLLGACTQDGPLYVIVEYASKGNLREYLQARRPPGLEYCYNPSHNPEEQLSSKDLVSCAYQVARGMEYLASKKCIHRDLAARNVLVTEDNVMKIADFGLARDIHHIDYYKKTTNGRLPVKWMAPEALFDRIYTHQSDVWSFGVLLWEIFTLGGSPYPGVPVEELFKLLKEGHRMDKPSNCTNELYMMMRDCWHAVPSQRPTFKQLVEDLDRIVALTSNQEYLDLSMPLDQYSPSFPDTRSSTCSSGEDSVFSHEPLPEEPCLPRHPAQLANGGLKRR
Compound,residual activity [1] [%],residual activity [2] [%],residual activity [3] [%],residual activity [4] [%],residual activity [5] [%],residual activity [6] [%],residual activity [7] [%],residual activity [8] [%],residual activity [9] [%],residual activity [10] [%]
O=C1c2ccccc2-c2nc3nnnn3nc21,113,81,118,135,125,132,118,106,112,–
COC(=O)[C@@]1(O)C[C@H]2O[C@]1(C)n1c3ccccc3c3c4c(c5c6ccccc6n2c5c31)C(=O)NC4,10,11,20,2,17,2,88,36,2,5
COc1cc2ncnc(Nc3ccc(OCc4ccccc4)cc3)c2cc1OC,88,69,100,109,97,100,122,99,111,81
CCc1nc(-c2ccc(OC)cc2)[nH]c1-c1ccncc1,104,80,121,–,–,124,102,109,104,81
C[S+]([O-])c1ccc(-c2nc(-c3ccc(F)cc3)c(-c3ccncc3)[nH]2)cc1 (stereo unspecified),142,90,99,81,115,99,110,97,107,115
O=c1[nH]c2ccccc2n1C1CCN(Cc2ccc(-c3nc4cc5[nH]cnc5cc4nc3-c3ccccc3)cc2)CC1,112,38,111,78,115,99,111,88,112,87
O=C1NC(=O)c2c1c1c3ccccc3n3c1c1c2c2ccccc2n1C1CCC3O1,72,41,83,78,82,92,–,–,33,–
O=C1Nc2ccc3ncsc3c2/C1=C/c1c[nH]cn1,9,1,18,3,19,9,112,84,–,13
COc1ccc2c(c[n+](C)c3c4cc5c(cc4ccc23)OCO5)c1OC,85,44,–,–,–,57,–,100,–,93
N/C(=N\[N+](=O)[O-])N/N=C\c1ccc(-c2cccc([N+](=O)[O-])c2)o1,–,–,–,92,95,92,–,–,–,–
c1cc(-c2cnn3cc(-c4ccc(OCCN5CCCCC5)cc4)cnc23)ccn1,47,5,–,–,–,–,–,72,–,–
COc1ccc2c(c1)/C(=C/c1cnc[nH]1)C(=O)N2,65,3,53,12,61,14,–,–,–,25
CC(C)[C@H](CO)Nc1nc(Nc2cccc(Cl)c2)c2ncn(C(C)C)c2n1,98,15,–,–,–,56,118,–,90,13
O=[N+]([O-])/C=C/c1ccc2c(c1)OCO2,115,94,108,97,104,107,135,104,114,72
COc1cc(OC)c(/C=C2\C(=O)Nc3ccccc32)c(OC)c1,107,88,102,90,–,–,–,–,97,81
CC(C)(C)c1cc(C=C(C#N)C#N)cc(Br)c1O,108,–,99,105,126,99,118,102,120,104
CCn1cnc2c(Nc3cccc(Cl)c3)nc(N[C@@H]3CCCC[C@@H]3N)nc21,76,11,–,34,113,53,118,79,85,12
